Experimental data reported in the supplement of paper PMC6897291.

What was measured:
U-2932 [1] = assay: growth inhibition by drug alone (1 - RLU/untreated control) (fraction); higher = stronger inhibition; conditions: 177Lu-lilotomab satetraxetan 0 ug/ml
Procedure, shortened: (§1)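 Compound doses on the pre-printed Selleck Cambridge Cancer Compound library plates were 10/100 nM for RIVA cells and 10/1,000 nM for U-2932 cells, seeded at 3,000 cells/well. Before seeding, cells were washed after 18 h with or without a radiolabelled anti-CD37 antibody conjugate (~600 MBq/mg; 0.5 µg/ml RIVA, 1 µg/ml U-2932). Growth inhibition was derived from RealTime-Glo luminescence relative to untreated no-drug control wells. Readings were taken daily starting on day 3, each after 1 h at 37°C, and each well's RLU was divided by the mean of 48 such wells per plate and subtracted from 1.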

RIVA [2] = assay: as above; conditions: 177Lu-lilotomab satetraxetan 0 ug/ml
Procedure, shortened: as §1

U-2932 [3] = assay: growth inhibition by drug plus 177Lu-lilotomab satetraxetan (1 - RLU/untreated control) (fraction); higher = stronger inhibition; conditions: 177Lu-lilotomab satetraxetan 1 ug/ml
Procedure, shortened: as §1

RIVA [4] = assay: as above; conditions: 177Lu-lilotomab satetraxetan 0.5 ug/ml
Procedure, shortened: as §1

SMILES	growth inhibition by drug alone (U-2932 [1]; 10 nM, time (day): 3)	growth inhibition by drug alone (U-2932 [1]; 10 nM, time (day): 4)	growth inhibition by drug alone (U-2932 [1]; 10 nM, time (day): 5)	growth inhibition by drug alone (U-2932 [1]; 10 nM, time (day): 6)	growth inhibition by drug alone (U-2932 [1]; 1000 nM, time (day): 3)	growth inhibition by drug alone (U-2932 [1]; 1000 nM, time (day): 4)	growth inhibition by drug alone (U-2932 [1]; 1000 nM, time (day): 5)	growth inhibition by drug alone (U-2932 [1]; 1000 nM, time (day): 6)	growth inhibition by drug alone (RIVA [2]; 10 nM, time (day): 3)	growth inhibition by drug alone (RIVA [2]; 10 nM, time (day): 4)	growth inhibition by drug alone (RIVA [2]; 10 nM, time (day): 5)	growth inhibition by drug alone (RIVA [2]; 10 nM, time (day): 6)	growth inhibition by drug alone (RIVA [2]; 100 nM, time (day): 3)	growth inhibition by drug alone (RIVA [2]; 100 nM, time (day): 4)	growth inhibition by drug alone (RIVA [2]; 100 nM, time (day): 5)	growth inhibition by drug alone (RIVA [2]; 100 nM, time (day): 6)	growth inhibition by drug plus 177Lu-lilotomab satetraxetan (U-2932 [3]; 10 nM, time (day): 3)	growth inhibition by drug plus 177Lu-lilotomab satetraxetan (U-2932 [3]; 10 nM, time (day): 4)	growth inhibition by drug plus 177Lu-lilotomab satetraxetan (U-2932 [3]; 10 nM, time (day): 5)	growth inhibition by drug plus 177Lu-lilotomab satetraxetan (U-2932 [3]; 10 nM, time (day): 6)	growth inhibition by drug plus 177Lu-lilotomab satetraxetan (U-2932 [3]; 1000 nM, time (day): 3)	growth inhibition by drug plus 177Lu-lilotomab satetraxetan (U-2932 [3]; 1000 nM, time (day): 4)	growth inhibition by drug plus 177Lu-lilotomab satetraxetan (U-2932 [3]; 1000 nM, time (day): 5)	growth inhibition by drug plus 177Lu-lilotomab satetraxetan (U-2932 [3]; 1000 nM, time (day): 6)	growth inhibition by drug plus 177Lu-lilotomab satetraxetan (RIVA [4]; 10 nM, time (day): 3)	growth inhibition by drug plus 177Lu-lilotomab satetraxetan (RIVA [4]; 10 nM, time (day): 4)	growth inhibition by drug plus 177Lu-lilotomab satetraxetan (RIVA [4]; 10 nM, time (day): 5)	growth inhibition by drug plus 177Lu-lilotomab satetraxetan (RIVA [4]; 10 nM, time (day): 6)	growth inhibition by drug plus 177Lu-lilotomab satetraxetan (RIVA [4]; 100 nM, time (day): 3)	growth inhibition by drug plus 177Lu-lilotomab satetraxetan (RIVA [4]; 100 nM, time (day): 4)	growth inhibition by drug plus 177Lu-lilotomab satetraxetan (RIVA [4]; 100 nM, time (day): 5)	growth inhibition by drug plus 177Lu-lilotomab satetraxetan (RIVA [4]; 100 nM, time (day): 6)
O=C(O)C(Cc1c[nH]c2ccccc12)N1C(=O)c2ccccc2C1=O (stereo not drawn)	0.0147	0.0153	-0.0484	-0.236	-0.0782	-0.0484	-0.0679	-0.115	-0.0918	-0.166	-0.249	-0.485	-0.231	-0.283	-0.253	-0.339	-0.0896	-0.0477	-0.032	0.0338	-0.157	-0.0639	-0.0646	-0.0481	0.311	0.457	0.475	0.497	0.275	0.394	0.397	0.381
Nc1nccc(Oc2ccc(NC(=O)c3c[nH]cc(-c4ccc(F)cc4)c3=O)cc2F)c1Cl	-0.0716	-0.0777	-0.0731	-0.06	-0.103	-0.0916	-0.0987	-0.109	-0.189	-0.254	-0.278	-0.424	-0.523	-0.459	-0.483	-0.598	-0.0906	-0.0231	0.0271	0.0973	-0.0589	0.0171	0.0665	0.209	0.468	0.516	0.536	0.547	0.364	0.43	0.425	0.43
COc1ccc(/C=C\c2cc(OC)c(OC)c(OC)c2)cc1O [Combretastatin A4]	0.967	0.973	0.979	0.983	0.965	0.975	0.981	0.985	0.953	0.965	0.971	0.975	0.924	0.936	0.954	0.964	0.971	0.978	0.983	0.986	0.965	0.979	0.985	0.988	0.964	0.976	0.98	0.984	0.936	0.949	0.963	0.971
CN1CCN(c2nc(C3=C(c4c[nH]c5ccccc45)C(=O)NC3=O)c3ccccc3n2)CC1 [Sotrastaurin (AEB071)]	0.186	0.158	0.0846	0.122	0.463	0.616	0.696	0.756	0.214	0.132	0.0773	-0.121	0.163	0.124	0.0507	-0.0643	0.109	0.131	0.175	0.293	0.572	0.709	0.75	0.788	0.535	0.604	0.626	0.628	0.584	0.609	0.607	0.591
CN(C)C/C=C/C(=O)Nc1cc2c(Nc3ccc(F)c(Cl)c3)ncnc2cc1O[C@H]1CCOC1 [Afatinib (BIBW2992)]	0.0755	0.0672	0.0124	-0.039	0.0101	0.0989	0.0569	0.0902	0.0532	-0.016	-0.0806	-0.333	-0.091	-0.147	-0.146	-0.262	0.0397	0.0532	0.0798	0.0941	-0.123	0.0652	0.0526	0.121	0.437	0.523	0.544	0.558	0.389	0.492	0.493	0.456
CC[C@@H]1C(=O)N(C)c2cnc(Nc3ccc(C(=O)N[C@H]4CC[C@H](N5CCN(CC6CC6)CC5)CC4)cc3OC)nc2N1C(C)C [BI6727 (Volasertib)]	0.335	0.327	0.308	0.37	0.962	0.975	0.98	0.982	0.23	0.19	0.153	0.0282	0.943	0.962	0.969	0.971	0.255	0.307	0.34	0.465	0.917	0.946	0.965	0.977	0.631	0.702	0.726	0.726	0.939	0.964	0.975	0.981
CN[C@@H](C)C(=O)N[C@H]1CN(C(=O)CC(C)C)CC[C@H]2CC[C@@H](C(=O)NC(c3ccccc3)c3ccccc3)N2C1=O	0.0554	0.0151	-0.0459	-0.197	-0.059	-0.0374	-0.0798	-0.0575	0.00534	-0.116	-0.171	-0.417	-0.168	-0.227	-0.25	-0.406	-0.0234	-0.00591	0.0157	0.0545	-0.0193	0.0475	0.055	0.159	0.456	0.56	0.581	0.599	0.456	0.551	0.567	0.544
c1ccc2c(-c3cnn4cc(-c5ccc(N6CCNCC6)cc5)cnc34)ccnc2c1	-0.114	-0.118	-0.0883	0.0163	-0.0225	-0.0275	-0.0302	0.125	-0.24	-0.273	-0.265	-0.249	-0.167	-0.254	-0.224	-0.213	-0.113	-0.0441	0.0116	0.0932	-0.0291	-0.0174	0.0152	0.209	0.399	0.521	0.544	0.537	0.307	0.408	0.431	0.436
NC(=O)Nc1sc(-c2ccc(F)cc2)cc1C(N)=O	0.0734	0.0553	0.0297	-0.262	0.197	0.229	0.176	0.239	-0.0481	-0.0689	-0.274	-0.781	-0.446	-0.283	-0.285	-0.444	0.0182	0.0728	0.0938	0.118	0.334	0.356	0.397	0.502	0.484	0.574	0.584	0.586	0.259	0.411	0.413	0.434
O=C(O[C@@H]1Cc2c(O)cc(O)cc2O[C@@H]1c1cc(O)c(O)c(O)c1)c1cc(O)c(O)c(O)c1 [(-)-Epigallocatechin gallate]	0.0464	-0.0176	-0.149	-0.234	-0.0141	-0.0657	-0.154	-0.12	-0.0443	-0.156	-0.418	-0.714	-0.587	-0.43	-0.44	-0.545	-0.0356	0.00037	-0.03	-0.022	0.0188	0.036	0.0512	0.127	0.452	0.532	0.55	0.559	0.363	0.454	0.47	0.474
Nc1ccc(-c2ccc3ncc4ccc(=O)n(-c5cccc(C(F)(F)F)c5)c4c3c2)cn1 [Torin 2]	0.465	0.318	0.24	0.244	0.937	0.963	0.974	0.981	0.402	0.267	0.158	-0.141	0.769	0.804	0.808	0.781	0.305	0.238	0.247	0.312	0.953	0.97	0.98	0.986	0.613	0.549	0.527	0.515	0.838	0.874	0.881	0.887
COc1cc(OC2CCN(C)CC2)ccc1Nc1ncc2c(n1)n(C1CCCC1)c(=O)n2C	-0.0462	-0.0489	-0.0615	-0.034	-0.165	-0.184	-0.206	-0.247	-0.233	-0.291	-0.358	-0.453	-0.524	-0.553	-0.545	-0.66	-0.087	-0.0366	0.0152	0.102	-0.121	-0.0709	-0.0115	0.128	0.539	0.578	0.601	0.587	0.355	0.432	0.453	0.479
Cc1cnc(NC(=O)Nc2cc(Br)c(C)cc2OC[C@@H]2CNCCO2)cn1	0.0563	0.0329	0.0344	0.113	0.227	0.217	0.207	0.233	-0.0313	-0.0243	-0.0759	-0.161	0.0523	0.0207	-0.0517	-0.0919	-0.00545	0.00557	0.0372	0.164	0.245	0.335	0.376	0.486	0.47	0.531	0.56	0.57	0.176	0.216	0.235	0.246
COc1ccc2c3n(c(=NC(=O)c4cccnc4)nc2c1OC)CCN3	0.1	0.0853	-0.0391	-0.132	0.165	0.128	0.0515	0.0321	0.159	0.0605	-0.0752	-0.345	0.0975	0.0435	0.0156	-0.048	0.021	0.066	0.0894	0.178	0.192	0.175	0.166	0.278	0.429	0.534	0.559	0.569	0.482	0.53	0.551	0.551
